Measurements taken from PubChem BioAssay.
Active and inactive are the calls of the source.

Tests used:
[1] = small molecules captured by biotinylated probe aFSTL3 – biochemical, small-molecule microarray, fluorescence 635/667, stem cell growth factor project, primary screen (AID 1064); conditions: higher = more signal;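 note: measures binding of the biotinylated anti-FSTL3 antibody to printed compounds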
[2] = binders from COS7 lysate, DM2A8 probe, primary screen, torsin A project, cell lysate, small-molecule microarray, fluorescence 635/667 (AID 1065); conditions: higher = more signal, COS7 lysate expressing mutant human TOR1A
[3] = small molecules captured by biotinylated probe aFGF2 – biochemical, small-molecule microarray, fluorescence 635/667, stem cell growth factor project, primary screen (AID 1067); conditions: higher = more signal;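 note: measures binding of biotinylated aFGF2 protein to printed compounds on slides; z-score merges feature fluorescence and signal-to-noise across triplicate slides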
[4] = small molecules captured by biotinylated probe aFGF10 – biochemical, small-molecule microarray, fluorescence 635/667, stem cell growth factor project, primary screen (AID 1071); conditions: higher = more signal;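 note: score merges 667 nm spot intensity and signal to noise from triplicate slides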
[5] = target: Neurogenic locus notch homolog protein 2 (Homo sapiens) (UniProt Q04721); experiment: small molecules binding Notch2 protein – biochemical, small-molecule microarray, 635 nm fluorescence, stem cell growth factors, primary screen (AID 1073); conditions: higher = more signal
[6] = target: Pro-neuregulin-1, membrane-bound isoform (Homo sapiens) (UniProt Q02297); experiment: small molecules binding neuregulin-1 protein – biochemical, small-molecule microarray, fluorescence 635/667, psychiatric disease protein project, primary screen (AID 1075); conditions: NRG1 binding, 635 nm fluorescence, higher = more signal;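 note: score combines 667 nm spot fluorescence with signal to noise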
Pro-neuregulin-1, membrane-bound isoform (Homo sapiens), sequence (Q02297 whole entry, looked up, the tested form may be a part, canonical isoform): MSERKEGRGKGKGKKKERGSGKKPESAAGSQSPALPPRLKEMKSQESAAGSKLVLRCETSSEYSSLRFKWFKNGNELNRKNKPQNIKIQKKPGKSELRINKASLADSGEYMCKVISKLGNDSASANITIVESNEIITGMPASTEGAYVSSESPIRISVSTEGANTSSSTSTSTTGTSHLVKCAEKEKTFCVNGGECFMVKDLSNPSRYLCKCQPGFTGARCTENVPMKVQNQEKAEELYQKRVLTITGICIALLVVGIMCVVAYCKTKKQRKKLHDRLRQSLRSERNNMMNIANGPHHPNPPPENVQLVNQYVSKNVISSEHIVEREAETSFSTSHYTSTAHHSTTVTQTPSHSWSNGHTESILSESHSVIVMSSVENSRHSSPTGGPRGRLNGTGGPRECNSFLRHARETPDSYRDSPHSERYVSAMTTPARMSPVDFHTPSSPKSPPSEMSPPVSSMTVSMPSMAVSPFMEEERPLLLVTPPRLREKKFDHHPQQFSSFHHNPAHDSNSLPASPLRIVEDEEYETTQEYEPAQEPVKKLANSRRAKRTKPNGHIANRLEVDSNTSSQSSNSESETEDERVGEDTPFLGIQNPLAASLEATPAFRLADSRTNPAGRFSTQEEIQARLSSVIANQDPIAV

[7] = system: Neuregulin-1 EGF-like domain; experiment: small molecules binding NRG1 EGF domain – biochemical, small-molecule microarray, 635 nm fluorescence, primary screen (AID 1081); conditions: higher = more signal;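 note: binding of the protein to compounds printed on small-molecule microarray slides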
[8] = FRG1 expression reporter modulators in myotubes – cell-based, C2C12 myotubes, firefly/Renilla luciferase, luminescence, FRG1 inhibition for FSHD, primary screen (AID 1084); conditions: FRG1 promoter luciferase, higher = more signal, called active from +8 up or from −8 down
[9] = small molecules captured by biotinylated probe aFST – biochemical, small-molecule microarray, fluorescence 635/667, stem cell growth factor project, primary screen (AID 1086); conditions: higher = more signal;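 note: score merges 667 nm fluorescence with signal-to-noise of each printed compound spot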
[10] = binders of probe aHhip on microarray, primary screen, stem cell growth factor project, biochemical, small-molecule microarray, fluorescence 635/667 (AID 1087); conditions: higher = more signal;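 note: score merges spot fluorescence at 667nm with spot signal to noise ratio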
[11] = system: PRMT1 (protein arginine N-methyltransferase 1); experiment: small molecules binding arginine methyltransferase PRMT1 – biochemical, small-molecule microarray, 635 nm fluorescence, primary screen (AID 1088); conditions: higher = more signal;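 note: binding of Prmt1 protein to compounds spotted on small-molecule microarray slides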
[12] = growth effects on S. cerevisiae YJM789 – YJM789 clinical isolate, OD600, 24 h, basal, primary screen (AID 1089); conditions: higher = more signal, called active from +8 up or from −8 down;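 note: growth of clinical yeast isolate S. cerevisiae YJM 789 seeded 1000 cells per well; test concentration not given here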
[13] = S. pombe growth modifiers, basal conditions – strain 972, OD600, 24 h, no modulator, primary screen (AID 1090);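 note: basal condition with compound alone and no growth modifier present; test concentration not given here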; conditions: S. pombe 972 growth, higher = more signal, called active from +8 up or from −8 down
[14] = budding yeast growth modifiers under rapamycin – strain BY4716, OD600, 96 h, primary screen (AID 1091); note: test concentration not given here; conditions: S. cerevisiae BY4716 + rapamycin, higher = more signal, called active from +8 up or from −8 down
[15] = target: Torsin-1A-interacting protein 2 (Homo sapiens) (UniProt Q8NFQ8); experiment: small molecules binding lysate-expressed LULL1 – cell lysate, human LULL1 lysate, 635/667 nm fluorescence, primary screen (AID 1092); conditions: small-molecule microarray, hLULL1 lysate binding, 635 nm fluorescence; higher = more signal;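 note: probe is lysate of COS7 cells overexpressing human LULL1; score merges per-feature 667 nm fluorescence with signal-to-noise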
Torsin-1A-interacting protein 2 (Homo sapiens), sequence (Q8NFQ8 whole entry, looked up): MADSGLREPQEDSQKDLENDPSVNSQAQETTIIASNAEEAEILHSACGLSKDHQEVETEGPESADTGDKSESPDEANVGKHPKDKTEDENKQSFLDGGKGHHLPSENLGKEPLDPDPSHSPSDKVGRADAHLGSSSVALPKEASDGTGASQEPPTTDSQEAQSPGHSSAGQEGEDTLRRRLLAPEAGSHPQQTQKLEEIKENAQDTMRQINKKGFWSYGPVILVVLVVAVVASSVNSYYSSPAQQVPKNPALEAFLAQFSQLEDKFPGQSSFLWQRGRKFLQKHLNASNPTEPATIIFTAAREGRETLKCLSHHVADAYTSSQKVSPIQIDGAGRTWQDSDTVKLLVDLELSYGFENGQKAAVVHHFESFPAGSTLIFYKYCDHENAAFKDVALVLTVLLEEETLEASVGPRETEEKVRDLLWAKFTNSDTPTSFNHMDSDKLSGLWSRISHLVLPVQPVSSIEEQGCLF

[16] = optical density change of DRC41 E. coli – strain DRC41, OD650, 24 h, E. coli filamentation project, primary screen (AID 1093);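 note: MC1000 strain lacking acrAB efflux and sulA so SOS filamentation is blocked; test concentration not given here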; conditions: E. coli DRC41 growth, higher = more signal, called active from +8 up or from −8 down
[17] = probe aLefty2 binding to arrayed compounds – biochemical, biotinylated probe, 635/667 nm fluorescence, primary screen (AID 1094); conditions: small-molecule microarray, higher = more signal;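 note: score merges spot fluorescence near 667 nm with spot signal-to-noise ratio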
[18] = system: Noggin (protein binding on small-molecule microarray); experiment: small molecules binding Noggin protein – biochemical, 635/667 nm fluorescence, primary screen (AID 1095); conditions: 635 nm fluorescence, higher = more signal;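 note: score merges 667 nm feature fluorescence with signal to noise over triplicate slides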
[19] = target: Neurogenic locus notch homolog protein 3 (Homo sapiens) (UniProt Q9UM47); experiment: small molecules binding NOTCH3 protein – biochemical, 635/667 nm fluorescence, primary screen (AID 1096); conditions: small-molecule microarray, 635 nm fluorescence, higher = more signal
Neurogenic locus notch homolog protein 3 (Homo sapiens), sequence (Q9UM47 whole entry, looked up): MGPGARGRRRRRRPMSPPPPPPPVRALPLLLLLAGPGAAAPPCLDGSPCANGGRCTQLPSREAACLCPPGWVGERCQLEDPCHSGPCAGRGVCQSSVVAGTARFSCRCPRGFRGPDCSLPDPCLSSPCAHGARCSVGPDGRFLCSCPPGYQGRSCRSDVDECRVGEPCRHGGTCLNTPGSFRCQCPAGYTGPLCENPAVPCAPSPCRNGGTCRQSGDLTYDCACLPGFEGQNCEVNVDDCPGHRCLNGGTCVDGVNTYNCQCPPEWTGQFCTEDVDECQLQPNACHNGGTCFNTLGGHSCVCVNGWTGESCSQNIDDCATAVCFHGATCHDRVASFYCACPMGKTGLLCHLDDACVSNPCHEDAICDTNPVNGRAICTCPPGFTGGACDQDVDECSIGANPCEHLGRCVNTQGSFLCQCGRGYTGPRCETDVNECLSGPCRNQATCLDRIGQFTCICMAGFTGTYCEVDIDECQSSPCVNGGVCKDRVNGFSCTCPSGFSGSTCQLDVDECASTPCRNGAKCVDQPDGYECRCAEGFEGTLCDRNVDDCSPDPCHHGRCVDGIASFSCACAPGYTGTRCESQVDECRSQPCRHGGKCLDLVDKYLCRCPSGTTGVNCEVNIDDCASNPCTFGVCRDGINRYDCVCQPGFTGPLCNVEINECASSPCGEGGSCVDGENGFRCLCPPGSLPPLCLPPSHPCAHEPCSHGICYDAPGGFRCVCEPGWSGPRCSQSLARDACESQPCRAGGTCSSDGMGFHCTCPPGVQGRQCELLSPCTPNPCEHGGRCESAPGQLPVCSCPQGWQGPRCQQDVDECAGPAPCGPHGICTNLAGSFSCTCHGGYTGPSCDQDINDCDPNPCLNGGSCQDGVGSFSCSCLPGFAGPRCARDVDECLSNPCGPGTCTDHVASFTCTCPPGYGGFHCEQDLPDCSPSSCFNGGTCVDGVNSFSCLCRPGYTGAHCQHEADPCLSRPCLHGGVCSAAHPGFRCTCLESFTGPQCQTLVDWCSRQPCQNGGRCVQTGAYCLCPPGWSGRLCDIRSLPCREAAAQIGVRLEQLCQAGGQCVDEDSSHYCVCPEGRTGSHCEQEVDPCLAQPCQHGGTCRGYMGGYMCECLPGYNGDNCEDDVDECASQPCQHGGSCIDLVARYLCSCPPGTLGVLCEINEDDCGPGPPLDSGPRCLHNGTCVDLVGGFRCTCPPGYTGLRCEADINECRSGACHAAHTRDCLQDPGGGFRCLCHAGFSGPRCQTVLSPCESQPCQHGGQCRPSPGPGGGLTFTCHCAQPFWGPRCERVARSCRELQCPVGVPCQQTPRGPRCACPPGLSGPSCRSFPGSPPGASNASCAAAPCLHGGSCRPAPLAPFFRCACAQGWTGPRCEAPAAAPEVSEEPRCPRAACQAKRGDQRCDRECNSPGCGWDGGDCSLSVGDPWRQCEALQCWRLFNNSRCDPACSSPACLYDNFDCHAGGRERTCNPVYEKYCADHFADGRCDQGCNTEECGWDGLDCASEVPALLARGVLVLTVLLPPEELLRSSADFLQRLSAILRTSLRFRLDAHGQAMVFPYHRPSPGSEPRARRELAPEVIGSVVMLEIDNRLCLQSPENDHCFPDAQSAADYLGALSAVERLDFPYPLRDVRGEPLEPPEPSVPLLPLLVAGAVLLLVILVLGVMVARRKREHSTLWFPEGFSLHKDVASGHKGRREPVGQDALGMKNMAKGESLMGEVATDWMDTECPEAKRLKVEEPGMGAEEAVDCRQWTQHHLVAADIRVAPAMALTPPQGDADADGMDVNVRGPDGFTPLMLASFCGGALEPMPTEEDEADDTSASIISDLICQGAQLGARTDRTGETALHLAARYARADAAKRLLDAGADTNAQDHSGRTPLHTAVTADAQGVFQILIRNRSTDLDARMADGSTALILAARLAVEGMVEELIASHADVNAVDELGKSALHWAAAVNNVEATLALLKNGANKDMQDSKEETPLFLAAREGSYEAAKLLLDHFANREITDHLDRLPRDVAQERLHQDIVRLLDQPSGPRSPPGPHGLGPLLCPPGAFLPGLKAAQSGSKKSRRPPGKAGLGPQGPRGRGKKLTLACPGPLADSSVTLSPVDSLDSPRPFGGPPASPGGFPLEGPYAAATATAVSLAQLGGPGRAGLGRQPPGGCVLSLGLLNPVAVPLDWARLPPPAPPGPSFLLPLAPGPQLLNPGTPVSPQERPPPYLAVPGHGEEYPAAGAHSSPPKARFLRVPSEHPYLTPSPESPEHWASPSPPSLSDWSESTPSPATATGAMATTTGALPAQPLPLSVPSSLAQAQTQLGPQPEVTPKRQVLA

[20] = probe aEGFR binding to arrayed compounds – biochemical, biotinylated probe, 635/667 nm fluorescence, primary screen (AID 1097); conditions: small-molecule microarray, higher = more signal;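 note: probe is a biotinylated anti-EGFR antibody binding compounds printed on slides; score combines fluorescence near 667 nm and signal to noise of each spot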

| SMILES | composite z-score [1] | composite z-score [2] | composite z-score [3] | composite z-score [4] | composite z-score [5] | composite z-score [6] | composite z-score [7] | z-score [8] | composite z-score [9] | composite z-score [10] | composite z-score [11] | z-score [12] | z-score [13] | z-score [14] | composite z-score [15] | z-score [16] | composite z-score [17] | composite z-score [18] | composite z-score [19] | composite z-score [20] |
| --- | --- | --- | --- | --- | --- | --- | --- | --- | --- | --- | --- | --- | --- | --- | --- | --- | --- | --- | --- | --- |
| COc1ccc([Si](C)(C)[C@H]2[C@H](CCn3cc(CCO)nn3)O[C@@]3(C(=O)N(Cc4ccc(N5CCOC5=O)cc4)c4ccccc43)[C@@H]2C)cc1 | 0.102 | 1.38 | -0.0158 | 0.44 | 0.14 | 1.51 | 1.07 | -3.54 (inactive) | 0.147 | -0.236 | 1.37 | 1.02 (inactive) | 0.928 (inactive) | 4.55 (inactive) | 1.31 | 1.01 (inactive) | -0.103 | 0.42 | 0.928 | -0.212 |
| CCOC(=O)C[C@H]1[C@H](OC(=O)Cc2ccc3c(c2)OCO3)[C@@H](NC(=O)C2CCCCC2)c2cc(OCCCO)ccc2N1C(=O)Cc1ccc(OC)cc1 | -0.397 | 0.0664 | -0.048 | 0.145 | 1.17 | -0.054 | 0.86 | -2.5 (inactive) | 0.364 | 0.0515 | 1.19 | -1.74 (inactive) | -0.38 (inactive) | -0.558 (inactive) | 1.89 | 1.21 (inactive) | -0.0313 | 0.509 | 0.892 | -0.0234 |
| COc1cc(C(O)C2C=CC3C(=O)N(c4ccccc4)C(=O)C3N2Nc2ccc(C#N)cc2)cc(OC)c1OC (stereo not given) | 0.606 | 0.226 | 0.179 | 1.14 | 1.67 | 2.18 | 1.41 | 0.209 (inactive) | 1.77 | 0.295 | 1.54 | -0.531 (inactive) | 0.849 (inactive) | 1.75 (inactive) | 3.84 | -1.27 (inactive) | 0.368 | -0.0742 | 1.03 | 0.273 |
| COc1c(C)cc(-c2cc3c(c(-c4ccc(Oc5ccccc5)cc4)n2)[Si](C(C)C)(C(C)C)OC3)cc1C | -0.128 | -0.0685 | -0.147 | -0.114 | 0.104 | -0.0614 | -1.06 | 0.643 (inactive) | 0.0723 | -0.353 | -0.871 | 1.09 (inactive) | 0.818 (inactive) | 2.03 (inactive) | 0.0255 | -1.38 (inactive) | -0.0528 | 0.104 | -0.386 | -0.0947 |
| COc1ccccc1CN1C(=O)c2ccccc2[C@@H](C(=O)NCCN2CCOCC2)[C@@H]1c1ccc(CO)cc1 | 0.109 | -0.267 | -0.0999 | 0.539 | 0.159 | 1.01 | 1.47 | -2.69 (inactive) | -0.2 | -0.169 | 0.663 | -0.884 (inactive) | 0.067 (inactive) | -0.805 (inactive) | 3.32 | 0.339 (inactive) | -0.0948 | 0.025 | 0.209 | -0.156 |
| O=C/C=C/c1ccc2c(c1)OCO2 | -0.23 | -0.508 | -0.115 | 0.182 | -0.24 | -0.31 | 0.0106 | -0.779 (inactive) | -0.158 | 0.0821 | 0.274 | -3.66 (inactive) | -16.7 (active) | -1.69 (inactive) | -0.857 | -1.98 (inactive) | -0.151 | 0.542 | 0.0863 | -0.0978 |
| O=C(O)[C@@]1(Cc2ccccc2)N=C(c2ccc(OCCCO)cc2)O[C@H]1c1ccccc1 | 0.447 | -0.647 | -0.0819 | 0.0083 | -0.738 | 1.91 | 0.923 | -3.29 (inactive) | 0.88 | -0.126 | 1.48 | 0.552 (inactive) | -0.93 (inactive) | 0.115 (inactive) | 2.42 | 0.625 (inactive) | -0.126 | 0.454 | 0.793 | -0.184 |
| COc1ccc([Si](C)(C)[C@@H]2[C@@H](CC(=O)N(CCO)Cc3ccccc3)O[C@]3(C(=O)N(C)c4ccccc43)[C@H]2C)cc1 | 1.02 | -0.135 | -0.0336 | 0.628 | 0.525 | 0.872 | 1.11 | -2.19 (inactive) | 1.21 | 0.411 | 1.54 | -0.943 (inactive) | 0.14 (inactive) | 0.451 (inactive) | 1.81 | -0.0145 (inactive) | 0.512 | 1.21 | 0.963 | 0.238 |
| Cc1cc(C)c(C(O)C2C=CC3C(=O)N(c4ccccc4)C(=O)C3N2Nc2ccc(C#N)cc2)c(C)c1 (stereo not given) | 0.624 | 0.36 | 0.111 | 0.783 | 1.58 | 1.74 | 1.15 | -1.08 (inactive) | 1.73 | 0.167 | 1.12 | 0.674 (inactive) | 0.788 (inactive) | 2.16 (inactive) | 3.52 | 0.111 (inactive) | 0.512 | -0.0482 | 1.05 | 0.0905 |
| O=C1C2C=CC(C(O)c3cccs3)N(Nc3ccccc3F)C2C(=O)N1c1ccccc1 (stereo not given) | -0.111 | 0.28 | -0.0951 | 0.711 | 0.92 | 1.07 | 1.17 | 0.69 (inactive) | 0.267 | -0.196 | -0.441 | -0.471 (inactive) | 0.915 (inactive) | -0.867 (inactive) | 3.17 | 0.153 (inactive) | 0.0166 | -0.226 | 0.476 | -0.11 |
